Assay outcomes from PubChem.
Six1-Eya2 inh: inhibitors of human Six1/Eya2 interaction; activity change, % (no concentration beside the values); AlphaScreen GST-Six1/His-Eya2 binding, biochemical; hits give low values; AID 651725; 0.56% of 360,000 active; in the data active = activity change below about -65%; inconclusive = mostly about -30% to -63%
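Homogeneous AlphaScreen proximity assay pairing GST-Six1 with His-tagged Eya2 (added as 5X mix: 250 nM and 500 nM) in 50 mM Tris pH 8.0, 300 mM NaCl, 1 mM TCEP. Glutathione donor and nickel acceptor beads; 1 h, 37 °C, dark.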
TDP1 block: blocks human tyrosyl-DNA phosphodiesterase 1; Potency, µM (series often up to 130 µM), most hits filed as inhibitors; 0.28% of 350,000 active; recombinant TDP1, AlphaScreen DNA substrate cleavage; Q9NUW8; AID 485290; note: nearly all actives have a fitted effect of over 40% in size
Target sequence (Q9NUW8 whole entry, looked up): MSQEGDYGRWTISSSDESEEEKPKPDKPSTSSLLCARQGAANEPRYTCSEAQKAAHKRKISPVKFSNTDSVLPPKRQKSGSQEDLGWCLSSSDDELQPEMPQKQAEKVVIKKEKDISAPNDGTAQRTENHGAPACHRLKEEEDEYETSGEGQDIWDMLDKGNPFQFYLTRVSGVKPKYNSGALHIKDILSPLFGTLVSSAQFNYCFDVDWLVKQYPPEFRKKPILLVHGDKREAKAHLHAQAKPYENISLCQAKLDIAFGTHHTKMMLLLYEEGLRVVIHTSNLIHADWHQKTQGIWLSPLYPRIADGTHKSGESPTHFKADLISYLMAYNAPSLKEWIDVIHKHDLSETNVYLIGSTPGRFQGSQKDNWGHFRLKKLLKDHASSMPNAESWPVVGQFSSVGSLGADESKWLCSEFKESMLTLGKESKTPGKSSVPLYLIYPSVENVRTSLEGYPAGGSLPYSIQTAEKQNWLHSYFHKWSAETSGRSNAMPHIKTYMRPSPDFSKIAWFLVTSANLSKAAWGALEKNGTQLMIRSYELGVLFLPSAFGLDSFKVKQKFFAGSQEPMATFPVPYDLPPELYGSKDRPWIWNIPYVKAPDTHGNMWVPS
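Compounds were preincubated with Tdp1 (1 nM final) for 15 min at room temperature before substrate (15 nM final) started a 5 min reaction; beads (10 ug/ml final) were then added for 10 min before AlphaScreen detection.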
CtBP-E1A blk: inhibitors of CtBP/E1A interaction. AlphaScreen GST-E1A/His-CtBP binding, 1536-well; hits give low values. activity change, % (concentration not given with the values). 0.49% of 340,000 active. AID 651724; in the data active = activity change below about -65%; inconclusive = mostly about -30% to -63%
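Protein mix (5X: 125 nM each GST-E1A, His-CtBP) was incubated with pinned compound 2 h at 37 deg C in dark, in 50 mM Tris pH 8.0 buffer with 300 mM NaCl. Glutathione donor and nickel acceptor beads followed; AlphaScreen signal read after 1 h.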
IL-1B inflam inh: inhibitors of inflammasome signaling (IL-1 beta secretion) | activity change, % at 57.5 µM | THP-1 LPS/ATP IL-1B secretion, AlphaLISA, 16 h; hits give low values | 4.7% of 360,000 active; in the data active = activity change below about -50%; inconclusive = mostly about -30% to -49%
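Secreted IL-1B measured by AlphaLISA bead assay after 16 h compound exposure of THP-1 cells; compounds (final up to 57.5 uM) added 1 h before LPS (250 ng/mL) and ATP (1.25 mM) stimulation; lower signal means less secretion.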
TDP1 cell noCPT: qHTS for Inhibitors of human tyrosyl-DNA phosphodiesterase 1 (TDP1): qHTS in cells in absence of CPT. DT40 Tdp1-/- hTDP1 cells, no CPT, ATP luminescence, 48 h. Potency, µM (highest dose often 46.2 µM), actives largely listed as inhibitors. 15% of 420,000 active; note: nearly all actives have a fitted effect of over 55% in size
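Camptothecin absent (DMSO only). Human TDP1-complemented DT40 knockout cells, 400 cells/well, 37 °C for minimum 48 hr; ATP measured via CellTiter-Glo, 30 min dark incubation, luminescence.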
TDP1 cell CPT: growth inhibition of DT40 Tdp1-/-;hTDP1 cells with camptothecin (screen for TDP1 inhibitors); 12% of 420,000 active; Potency, µM (series often up to 46.2 µM), actives largely listed as inhibitors; chicken DT40 Tdp1-/-;hTDP1 cells + 20 nM CPT, ATP luminescence, 48 h; note: nearly all actives have a fitted effect of over 55% in size
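Cell growth measured by CellTiter-Glo luminescence after a minimum 48 h, 37 C compound exposure with 20 nM CPT in Tdp1-knockout DT40 cells stably expressing hTDP1, seeded 400/well; qHTS titration format.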
A number is an active result; n = inactive; u = inconclusive; x = no result given; [ ] = dose if it differs, or a comment. The list is not random: actives were taken first. Their share in the collection is about 18%. Unless noted, calls come from the whole dose curve; as a rule, active = well fitted curve in the direction sought with a large enough effect; inconclusive = small, poorly fitted or top-dose-only effect, or another doubt; inactive = no such curve, though single readings can be large; an effect the other way counts as inactive or inconclusive.

SMILES | Six1-Eya2 inh | TDP1 block | CtBP-E1A blk | IL-1B inflam inh | TDP1 cell noCPT | TDP1 cell CPT
Cc1ccc(C)c(CN2C(=O)CSc3ccc(C(=O)NCCc4ccc(Cl)cc4)cc32)c1 | x | n | x | x | u | 8.2µM
COc1ccc(N2CCN(Cc3nc4c(c(=O)n(C)c(=O)n4C)n3CC(C)=O)CC2)cc1 | n | n | n | n | 23.1µM | 13µM
CCNC(=S)Nc1cc(OCC)c(NC(=O)c2ccco2)cc1OCC | n | n | n | n | u | u
COc1ccc(OC)c(NC(=O)CCc2c(C)nc3c(c(C)nn3C(C)(C)C)c2C)c1 | x | n | x | x | 16µM | u
COc1ccc(Cl)cc1NC(=O)CSC1=NN2CCCC(=O)N=C2S1 | n | n[0.0935 µM] | n | n | 12µM | u
O=C(NNc1nc(-c2ccc(Br)cc2)cs1)c1ccco1 | n | n | n | n | 16µM | 18µM
CCOP(=O)(OCC)c1nc(-c2ccccc2)oc1N1CCCCC1 | n | x | x | n | 16.4µM | 20.6µM
COc1ccc2nc(C)cc(Nc3ccc(N4CCOCC4)cc3)c2c1 | u | n | n | x | 20.6µM | u
CCOc1cc2nc(-c3ccc(OC)c(OC)c3)nc(N3CCOCC3)c2cc1OC | n | n | n | n | u | 21µM
COc1cccc(C(=O)Nc2ccccc2-c2nc(-c3ccc(C)cc3)no2)c1 | x | n | x | x | n | n
O=C(NCC1CCCN(C(=O)c2cccnc2)C1)c1ccc(-c2ccccc2)cc1 (centres undefined) | n | n | n | n | 23.1µM | u
COc1ccc(-c2cc(OC(=O)c3ccccc3Cl)c3c(C)oc(C)c3c(=O)c2)cc1OC | x | n | x | x | u | 23.1µM
CCC(C)(C)NC(=O)C1CCN(S(=O)(=O)c2c(C)noc2/C=C/c2ccc(C)cc2)CC1 | x | n | x | x | u | 23µM
Cc1nnsc1S(=O)c1ccc(Br)cc1 (centres undefined) | n | x | n | n | u | 18.4µM
O=C1C[C@@H]2c3c(cccc3CN1Cc1ccc(Cl)cc1)C[C@@H](O)[C@H]2O | n | x | n | n | n | n
CCn1c(=NC(=O)CN2C(=O)CCC2=O)sc2c(OC)ccc(OC)c21 | n | n | n | n | u | u
O=C(CSc1ncccn1)N1CCN(C(c2ccccc2)c2ccccc2)CC1 | n | n | n | n | u | u
Cc1ccccc1Cn1c2ccccc2c2cnn(CC(=O)NC3CCC(C)CC3)c(=O)c21 (centres undefined) | x | n | x | x | 18.4µM | 18.4µM
COc1ccc(CNc2ncnc3cc(Cl)ccc23)cc1 | n | n | n | n | 13µM | 15µM
Cc1[nH]c2ccccc2c1C(=O)CN1CCC(C)CC1 | n | n | n | n | n | n
CCN(CC)C(=O)Cn1c(C)c(/C=C/c2cc[n+](C)cc2)c2ccccc21 | n | x | n | n | u | u
O=C(N/N=C/c1c(O)ccc2ccccc12)c1cccnc1 | -67 | x | -92 | n | 1µM | 1.2µM
Nc1cc(S(=O)(=O)c2ccc(O)c(N)c2)ccc1O | n | n | n | n | n | n
COC(=O)c1c(NC(=O)c2cc(OC)c(OC)c(OC)c2Br)sc2c1CCC(C)C2 (centres undefined) | x | x | x | x | 21µM | u
Cc1cccnc1C(NC(=O)C1CCN(Cc2cn(C)c3ccccc23)CC1)c1ccc(Cl)cc1 (centres undefined) | u | x | n | u | 4.6µM | 4.6µM
SMILES | Six1-Eya2 inh | TDP1 block | CtBP-E1A blk | IL-1B inflam inh | TDP1 cell noCPT | TDP1 cell CPT
Cc1ccc(S(=O)(=O)N2CCCCC2)cc1NC(=O)COC(=O)C1CC2C=CC1C2 (centres undefined) | n | n | n | n | u | u
C[C@H](CO)N1C[C@H](C)[C@H](CN(C)C(=O)c2ccc(N3CCN(C)CC3)cc2)OCc2cnnn2CCCC1=O | n | x | n | n | u | n
COC(=O)c1ccc(C2/C(=C(\O)c3ccc4c(c3)OCCO4)C(=O)C(=O)N2CCCN(C)C)cc1 (centres undefined) | n | n | n | n | n | n
CCOc1ccc(-c2csc(NC(=O)c3ccco3)n2)cc1 | n | x | x | n | u | n
CC(=O)Nc1ccc(SC[C@H](CC(C)C)N2CCN(CCc3ccccc3)CCC2=O)cc1 | n | n | n | n | u | u
CC1(C)Cc2c(sc3c2c(=N)n(Cc2ccco2)c(=O)n3CC(=O)Nc2ccccc2)CO1 | n | n | n | -50.9 | u | u
O=c1ccc(-c2ccccc2)nn1Cc1ccc(Cl)cc1 | n | x | n | n | 16.4µM | u
O=C(CCCC(=O)Nc1cccc(Br)c1)N/N=C/c1cc([N+](=O)[O-])ccc1O | -67 | n | -82 | n | 5.2µM | 5.8µM
CN(C)c1ccc(NC(=O)CSC2=Nc3ccccc3C3=NC(CCC(=O)NCc4cccs4)C(=O)N23)cc1 (centres undefined) | x | n | x | x | u | u
COc1cccc(CN=c2c([N+](=O)[O-])nn(-c3ccccc3C)n2O)c1 | n | n | n | n | u | 23µM
COc1cc(C2c3[nH]c4ccccc4c3C[C@H]3C(=O)N(C4CC4)CC(=O)N23)ccc1OC(C)C (some centres undefined) | n | x | n | u | n | u
Cc1ccccc1NC(=O)c1c(C)oc2ccc(O)c(CN3CCN(C)CC3)c12 | x | n | x | x | u | 16µM
O=C(OCC(=O)N1c2ccccc2Sc2ccccc21)c1cccnc1 | n | n | x | n | u | n
CS(=O)(=O)Nc1ccc2c(c1)ncn2CCc1ccccc1 | n | x | n | n | n | n
CNC(=O)Cn1c(=O)c2cccn2c2ccc(F)cc21 | x | n | x | x | n | n
Cc1cc(C)n2cc(-c3ccc(Cl)cc3)c(C(=O)O)c2n1 | n | n | n | n | n | n
c1nc(NCCN2CCOCC2)c2cc(-c3ccoc3)ccc2n1 | x | x | x | x | n | u
CC(C)(C)c1cc(C(=O)NCc2ccccc2)ccn1 | n | n | n | n | u | 13µM
C[C@@H](C1[C@@H](O)CC2C3C=CC4C[C@@H](O)CC[C@]4(C)[C@H]3CC[C@@]21C)[C@@H]1CCCCN1 (some centres undefined) | x | n | x | x | 1.2µM | 1.6µM
O=C(Nc1ccc(C(=O)N2CCCCC2)cc1)c1ccc(Br)cc1 | n | n | n | n | u | n
N#CCN1CCN(CCC(=O)Nc2ccc(OCc3ccccc3)cc2)CC1 | n | n | n | n | 23µM | n
Cc1ccc(C)c(Nc2nn3c(=O)c4ccc(C(=O)NC5CCCCC5)cc4nc3s2)c1 | x | n | x | x | 8.2µM | 7.3µM
